Structures are written as SMILES. A number with no mark means an inactive call. No rule for the calls is given here.

As usually defined, the inhibition is how much of the control response was suppressed.

In the test the target is Pantothenate synthetase (Mycobacterium tuberculosis (strain ATCC 25618 / H37Rv)) (UniProt P9WIL5). Description: Recombinant Mtb pantothenate synthetase (PanC) inhibitors, coupled enzyme, confirmatory (AID 375).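 Also: 0% = full reaction with vehicle and 100% = no enzyme background.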 As to conditions: coupled enzyme assay; at 10 µM, stronger effect = higher value.
Pantothenate synthetase (Mycobacterium tuberculosis (strain ATCC 25618 / H37Rv)), sequence (P9WIL5 whole entry, looked up): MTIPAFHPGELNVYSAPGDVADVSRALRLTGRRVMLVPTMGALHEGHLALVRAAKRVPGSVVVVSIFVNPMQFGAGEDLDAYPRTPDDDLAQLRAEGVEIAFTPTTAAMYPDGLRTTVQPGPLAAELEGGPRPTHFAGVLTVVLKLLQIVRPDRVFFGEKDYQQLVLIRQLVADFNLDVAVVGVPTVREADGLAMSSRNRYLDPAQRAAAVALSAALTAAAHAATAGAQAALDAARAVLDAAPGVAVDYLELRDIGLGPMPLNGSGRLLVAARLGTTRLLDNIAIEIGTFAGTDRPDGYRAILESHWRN
As for `Cc1csc(NC(=O)C2CCCO2)n1` (stereo not given), the inhibition is 0%.

With `COc1ccc(NC(=O)N2CCC(c3nc(-c4cccs4)no3)CC2)cc1`, the inhibition was 0%. Then `O=C(CN(CC1CCCO1)S(=O)(=O)c1ccc(S(=O)(=O)NC2CC2)cc1)Nc1ccccc1` (stereo not given), with 0%; and `Cc1cccc(OCCCC(=O)O)c1`, with 3%.

Regarding `COc1ccc(Cc2nc(-c3ccc(Br)cc3)no2)cc1`, the inhibition is 7%. Then `CC1CC(=O)c2cnc(NCC3CCCO3)nc2C1` (stereo not given), with 3%; and `COc1ccc(OC)c(Nc2nc(-c3sc(N)nc3C)cs2)c1`, with 0%; and `C=CCSC1=C(C#N)C(c2ccccc2Cl)CC(=O)N1` (stereo not given), with 0%. As to `CCN1C(=O)/C(=C/N2CCc3ccccc32)SC1=S`, the inhibition was 0%.

`COc1ccccc1N1CCN(CC(O)COc2cccc3ccccc23)CC1` (stereo not given): the inhibition is 3%. Then `CCN1CCN(Cc2c(C)[nH]c3ccc(OC)cc3c2=O)CC1`, with 1%; and `CC(=O)Nc1ccc(Oc2ccc3nc(C)[nH]c3c2)cc1`, with 0%. Then `CCCCCn1c(CN2CCN(C(=O)c3ccco3)CC2)nc2c1c(=O)n(C)c(=O)n2C`, with 1%. In the case of `O=C(c1ccc(Br)cc1)N1CCN(S(=O)(=O)c2ccccc2)CC1`, the inhibition is 0%. Then `COC(=O)CNC(=O)c1c(C)cc(=O)oc1C`, with 3%.

Regarding `COc1ccc(N2C(=O)C(Cl)=C(Nc3c(C)n(C)n(-c4ccccc4)c3=O)C2=O)cc1`, the inhibition is 5%. Then `O=C(NCCC1=CCCCC1)C1CCN(C(=O)Nc2ccccc2)CC1`, with 0%; and `CC(C)Oc1ccc(N2CC(C(=O)Nc3ccccc3F)CC2=O)cc1` (stereo not given), with 0%; and `COC(=O)Nc1ccc(S(=O)(=O)N(C)CC(F)(F)C(F)F)cc1`, with 6%.

Take `CN1CCN(/C=N/c2sc3c(c2C#N)CCCCC3)CC1`: the inhibition was 4%.

Regarding `Cc1cccc(CC2CC(=O)N(c3ccccc3)C2=O)c1` (stereo not given), the inhibition is 0%. Then `CCOC(=O)CNS(=O)(=O)c1c(C)noc1C`, with 0%; and `CCOC(=O)C(C(=O)OCC)C(C)C#CCN1CCCCC1` (stereo not given), with 4%; and `COc1ccc(Br)cc1CNC(=O)CCc1nc(-c2ccc(C)cc2)no1`, with 4%.

For the molecule `Cn1nnc2cc(C(=O)N3CCCCCC3)ccc21`, the inhibition is 0%.

`O=C(NCc1cccs1)C1CCCN(c2ncccn2)C1` (stereo not given): the inhibition is 0%.

With `O=C1CCCc2c1cc(C(=O)NCCCN1CCOCC1)c(=O)n2-c1ccc(Cl)cc1`, the inhibition is 0%. Then `Cc1oc2cc(O)ccc2c(=O)c1-c1cnn(-c2ccccc2)c1`, with 5%. Then `COc1ccc(C)cc1NCc1cccc(OC)c1OC`, with 0%; and `Cc1c(Cl)cnc(NC(=O)COC(=O)C(NC(=O)c2ccco2)C(C)C)c1Cl` (stereo not given), with 8%. For `CC(C)COC(=O)N(C)c1ccc(C(O)(C(F)(F)F)C(F)(F)F)cc1`, the inhibition is 5%. In the case of `CCOC(=O)c1nn(-c2sc(C(=O)OC)c(C)c2C(=O)OC)cc1O`, the inhibition was 18%. Then `CCOc1cc(N2CCOCC2)c(OCC)cc1NC(=O)COC(=O)CCc1c[nH]c2ccccc12`, with 0%; and `CCCc1ccc(C(C)NC(=O)c2cnccn2)cc1` (stereo not given), with 0%; and `O=C(COC(=O)C1CC1)c1c[nH]c2ccccc12`, with 1%. Then `CCCOC(=O)C1[C@H]2C(=O)N(CCCOC)C[C@]23C=C[C@H]1O3` (stereo not given in full), with 0%; and `CCCCn1c(=O)[nH]c(=O)c2c1nc(COc1ccc(C#N)cc1)n2CCC`, with 4%; and `CC1(c2ccncc2)Nc2ccccc2-c2nc3ccccc3n21` (stereo not given), with 0%.

Turning to `CCOc1ccccc1C1C(C(=O)Nc2ccc(OC)cc2)=C(C)Nc2nc(CCCO)nn21` (stereo not given), the inhibition was 0%.

Consider `COc1ccc(-n2c(=O)c3c4c(sc3n3cnnc23)CC(C)CC4)cc1` (stereo not given), for which the inhibition was 1%.

These data come from PubChem BioAssay.
